Source: PubChem BioAssay (Tox21)
Inconclusive results are not listed. A call without a number means that no potency is given here. Unmarked numbers belong to inactive results. Active and inactive are the calls of the source. Unless noted, calls come from the whole dose curve; as a rule, active = well fitted curve in the direction sought with a large enough effect in the repeat runs; inconclusive = weak or mixed curves; inactive = no such curve, though single readings can be large; an effect the other way counts as inactive or inconclusive.

What was measured:
[1] = qHTS assay to identify aromatase inhibitors - cell viability counter screen (AID 743084);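 note: cells stimulated with testosterone during compound exposure; nearly all actives have a fitted effect of over 55% in size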
[2] = target: Aryl hydrocarbon receptor (Homo sapiens) (UniProt P35869); assay: qHTS assay to identify small molecule that activate the aryl hydrocarbon receptor (AhR) signaling pathway (AID 743085); note: nearly all actives have a fitted effect of over 15% in size; note: potency is the fitted concentration of half-maximal effect;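 for activation: HG2L7.5c1 human HepG2 liver cells with stably integrated DRE-driven firefly reporter; series mostly up to about 70 µM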
Chain of Aryl hydrocarbon receptor (Homo sapiens) (P35869 whole entry, looked up): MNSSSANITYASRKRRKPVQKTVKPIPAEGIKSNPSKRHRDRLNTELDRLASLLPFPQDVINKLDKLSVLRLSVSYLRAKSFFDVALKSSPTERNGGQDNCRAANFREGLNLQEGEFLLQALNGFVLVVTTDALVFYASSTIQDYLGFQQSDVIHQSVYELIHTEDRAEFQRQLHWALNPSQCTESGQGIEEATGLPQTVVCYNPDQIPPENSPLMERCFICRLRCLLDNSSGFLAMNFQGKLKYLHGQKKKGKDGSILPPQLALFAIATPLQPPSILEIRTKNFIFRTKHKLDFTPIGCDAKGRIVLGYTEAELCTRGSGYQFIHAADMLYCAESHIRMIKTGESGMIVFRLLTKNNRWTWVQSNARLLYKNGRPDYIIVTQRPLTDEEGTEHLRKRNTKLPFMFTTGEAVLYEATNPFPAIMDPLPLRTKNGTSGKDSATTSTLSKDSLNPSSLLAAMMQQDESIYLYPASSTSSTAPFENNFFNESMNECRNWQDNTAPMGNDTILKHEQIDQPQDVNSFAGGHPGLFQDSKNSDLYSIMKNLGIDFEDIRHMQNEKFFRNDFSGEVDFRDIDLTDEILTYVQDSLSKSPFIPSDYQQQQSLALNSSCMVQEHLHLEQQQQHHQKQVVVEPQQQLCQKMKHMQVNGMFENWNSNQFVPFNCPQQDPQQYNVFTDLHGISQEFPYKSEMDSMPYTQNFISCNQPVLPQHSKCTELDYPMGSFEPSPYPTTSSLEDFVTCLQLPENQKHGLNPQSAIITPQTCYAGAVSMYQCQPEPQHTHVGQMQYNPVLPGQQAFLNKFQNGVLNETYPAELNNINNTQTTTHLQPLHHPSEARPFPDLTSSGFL
How it was run: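 24 h compound exposure, 37C, HepG2-derived HG2L7.5c1 cells with DRE-responsive luciferase. Readouts: fluorescence viability, then luminescence at room temperature after 30 min.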

[3] = qHTS assay to identify small molecule that activate the aryl hydrocarbon receptor (AhR) signaling pathway - cell viability counter screen (AID 743086);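 note: HepG2 liver cells carrying the AhR DRE luciferase reporter; series mostly up to about 70 µM; nearly all actives have a fitted effect of over 45% in size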
How it was run: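 HepG2-AhR-luc (HG2L7.5c1) cells, 4000/well, were preincubated 5 h at 37C, exposed to compound in qHTS format for 24 hr at 37C, then given CellTiter-Fluor for 30 min; viability was read as fluorescence in the reporter wells.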

[4] = target: Peroxisome proliferator-activated receptor gamma (Homo sapiens) (UniProt P37231); assay: qHTS assay to identify small molecule agonists of the peroxisome proliferator-activated receptor gamma (PPARg) signaling pathway (AID 743094; active = well fitted activation curve with a large enough effect in the signal ratio in the repeat runs, not every such curve was filed as active; the % refers to the signal ratio)
Chain of Peroxisome proliferator-activated receptor gamma (Homo sapiens) (P37231 whole entry, looked up): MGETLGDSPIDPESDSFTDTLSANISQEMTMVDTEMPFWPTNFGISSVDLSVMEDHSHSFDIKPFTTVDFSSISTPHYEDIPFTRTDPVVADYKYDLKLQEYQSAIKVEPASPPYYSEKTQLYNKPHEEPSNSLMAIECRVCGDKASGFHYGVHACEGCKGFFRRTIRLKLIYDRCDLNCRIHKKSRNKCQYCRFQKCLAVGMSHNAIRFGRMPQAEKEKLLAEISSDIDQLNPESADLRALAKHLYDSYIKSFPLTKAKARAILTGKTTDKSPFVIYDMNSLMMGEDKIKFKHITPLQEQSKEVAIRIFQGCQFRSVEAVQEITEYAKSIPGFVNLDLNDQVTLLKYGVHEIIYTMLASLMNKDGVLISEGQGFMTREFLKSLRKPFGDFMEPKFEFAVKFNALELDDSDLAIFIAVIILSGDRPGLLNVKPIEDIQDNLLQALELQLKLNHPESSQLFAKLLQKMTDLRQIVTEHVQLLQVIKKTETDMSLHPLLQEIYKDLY
How it was run: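 GeneBLAzer PPARg UAS-bla HEK293H cells were plated, rested 5 h, then exposed to compounds for 17 h at 37C. Beta-lactamase activity was read by LiveBLAzer B/G FRET substrate fluorescence after 1 h at room temperature.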

[5] = target: Peroxisome proliferator-activated receptor gamma (Homo sapiens) (UniProt P37231); assay: qHTS assay to identify small molecule antagonists of the peroxisome proliferator-activated receptor gamma (PPARg) signaling pathway (AID 743191; calls by dose curve; note: series mostly up to about 63 µM; nearly all actives have a fitted effect of over 30% in size)
How it was run: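 GeneBLAzer PPARg UAS-bla HEK293H cells carrying a UAS-driven beta-lactamase reporter were plated at 3000 cells/well, preincubated 5 h at 37C, then given compound for 17 h at 37C; LiveBLAzer B/G FRET substrate was read after 1 h at room temperature.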

[6] = qHTS assay to identify small molecule antagonists of the peroxisome proliferator-activated receptor gamma (PPARg) signaling pathway - cell viability counter screen (AID 743194); note: nearly all actives have a fitted effect of over 55% in size
How it was run: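 PPARg-UAS-bla HEK293H cells were plated, rested 5 h at 37 C, then treated with compounds plus rosiglitazone (50 nM final) for 17 h at 37 C; viability was then read by CellTiter-Glo luminescence after 30 min at room temperature.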

[7] = qHTS assay for small molecule agonists of the antioxidant response element (ARE) signaling pathway (AID 743202; active = well fitted activation curve with a large enough effect in the signal ratio in the repeat runs, not every such curve was filed as active; the % refers to the signal ratio)
How it was run: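 Read-out: LiveBLAzer B/G FRET substrate fluorescence after 2 h at room temperature, following 16 h compound treatment at 37 C of HepG2 cells carrying an ARE-driven beta-lactamase reporter.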

[8] = qHTS assay for small molecule agonists of the antioxidant response element (ARE) signaling pathway - cell viability counter screen (AID 743203; calls by dose curve; note: nearly all actives have a fitted effect of over 55% in size)
How it was run: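 ARE-bla HepG2 cells were plated, rested 5 h at 37C/5% CO2, then exposed to compounds in DMSO for 16 h. Viability was read as CellTiter-Glo luminescence after 30 min at room temperature, in the same wells as the ARE screen.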

[9] = qHTS assay for small molecule activators of the heat shock response signaling pathway - cell viability counter screen (AID 743209); note: nearly all actives have a fitted effect of over 50% in size
How it was run: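 HSE-bla HeLa cells plated overnight, then exposed to Tox21 compounds (23 nL in DMSO) for 5 h at 37 C. After the bla reporter read, CellTiter-Glo was added in the same wells and luminescence read after 30 min at room temperature.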

[10] = qHTS assay for small molecule activators of the heat shock response signaling pathway (AID 743210; active = well fitted activation curve with a large enough effect in the signal ratio in the repeat runs, with a control signal flat, not every such curve was filed as active; the % refers to the signal ratio; note: series mostly up to about 63 µM)
How it was run: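 HSE-bla HeLa cells (beta-lactamase reporter under heat shock response elements) were exposed to compounds for 5 h at 37 C, then loaded with LiveBLAzer B/G FRET substrate for 2.5 h at room temperature before fluorescence reading.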

Cc1cccc(C)c1NC(=O)c1ccccc1C(=O)O
Potency [1]: inactive | Potency [2]: inactive | Potency [3]: inactive | outcome [4]: inactive | Potency [5]: inactive | outcome [6]: inactive | Potency [7]: inactive | outcome [8]: inactive | outcome [9]: inactive | outcome [10]: inactive

Cc1ccc2c(c1)OCC(=O)CO2
Potency [1]: inactive | Potency [2]: inactive | Potency [3]: inactive | outcome [4]: inactive | Potency [5]: inactive | outcome [6]: inactive | Potency [7]: inactive | outcome [8]: inactive | outcome [9]: inactive | outcome [10]: inactive

O=C(OCC(COC(=O)c1cccnc1)(COC(=O)c1cccnc1)COC(=O)c1cccnc1)c1cccnc1
Potency [1]: inactive | Potency [2]: inactive | Potency [3]: inactive | outcome [4]: inactive | Potency [5]: inactive | outcome [6]: inactive | Potency [7]: inactive | outcome [8]: inactive | outcome [9]: inactive | outcome [10]: inactive

CC(=C(CCOC(=O)C(C)C)SSC(CCOC(=O)C(C)C)=C(C)N(C=O)Cc1cnc(C)nc1N)N(C=O)Cc1cnc(C)nc1N
Potency [1]: inactive | Potency [2]: inactive | Potency [3]: inactive | outcome [4]: inactive | Potency [5]: inactive | outcome [6]: inactive | Potency [7]: inactive | outcome [8]: inactive | outcome [9]: inactive | outcome [10]: inactive

C[Si](C)=O
activity change, negative = cytotoxicity [1]: -1.09% [at 8.47 µM] | activation [2]: -0.45% [at 8.47 µM] | viability change, negative = cytotoxic [3]: -0.537% [at 8.47 µM] | activation [4]: -3.83% [at 7.08 µM] | ratio activity, negative = inhibition [5]: 8.93% [at 5.95 µM] | activity change, negative = cytotoxicity [6]: 17.1% [at 5.95 µM] | activation [7]: -4.69% [at 8.36 µM] | viability change, negative = cytotoxic [8]: -8.17% [at 8.36 µM] | activity change, negative = cytotoxicity [9]: 6.74% [at 5.95 µM] | activation [10]: -1.34% [at 5.95 µM]

C=C(C)C(=O)OCC(C)(C)COC(=O)C(=C)C
Potency [1]: inactive | Potency [2]: inactive | Potency [3]: inactive | outcome [4]: inactive | Potency [5]: inactive | outcome [6]: inactive | Potency [7]: inactive | outcome [8]: inactive | outcome [9]: inactive | outcome [10]: inactive

CC(=O)c1sc(C)nc1C
Potency [1]: inactive | Potency [2]: inactive | Potency [3]: inactive | outcome [4]: inactive | Potency [5]: inactive | outcome [6]: inactive | Potency [7]: inactive | outcome [8]: inactive | outcome [9]: inactive | outcome [10]: inactive

CC(C)C(=O)OCCc1ccccc1
Potency [1]: inactive | Potency [2]: inactive | Potency [3]: inactive | outcome [4]: inactive | Potency [5]: inactive | outcome [6]: inactive | Potency [7]: inactive | outcome [8]: inactive | outcome [9]: inactive | outcome [10]: inactive

C=C(C)C(=O)OCCOP(=O)(O)OCCOC(=O)C(=C)C
Potency [1]: inactive | Potency [2]: inactive | Potency [3]: inactive | outcome [4]: inactive | Potency [5]: inactive | outcome [6]: inactive | Potency [7]: inactive | outcome [8]: inactive | outcome [9]: inactive | outcome [10]: inactive

CCCCCCOC(=O)CC
Potency [1]: inactive | Potency [2]: inactive | Potency [3]: inactive | outcome [4]: inactive | Potency [5]: inactive | outcome [6]: inactive | Potency [7]: inactive | outcome [8]: inactive | outcome [9]: inactive | outcome [10]: inactive

c1ccc2nccnc2c1
Potency [1]: inactive | Potency [2]: inactive | Potency [3]: inactive | outcome [4]: inactive | Potency [5]: inactive | outcome [6]: inactive | Potency [7]: inactive | outcome [8]: inactive | outcome [9]: inactive | outcome [10]: inactive

C=C(C)C1CCC(C)(O)CC1 (centres undefined)
Potency [1]: inactive | Potency [2]: inactive | Potency [3]: inactive | outcome [4]: inactive | Potency [5]: inactive | outcome [6]: inactive | Potency [7]: inactive | outcome [8]: inactive | outcome [9]: inactive | outcome [10]: inactive

COCCOCCOCCOCCOCCO
Potency [1]: inactive | Potency [2]: inactive | Potency [3]: inactive | outcome [4]: inactive | Potency [5]: inactive | outcome [6]: inactive | Potency [7]: inactive | outcome [8]: inactive | outcome [9]: inactive | outcome [10]: inactive

ClCCCl
Potency [1]: inactive | Potency [2]: inactive | Potency [3]: inactive | outcome [4]: inactive | Potency [5]: inactive | outcome [6]: inactive | Potency [7]: inactive | outcome [8]: inactive | outcome [9]: inactive | outcome [10]: inactive

O=C(NCCc1c[nH]c2ccccc12)c1cccnc1
Potency [1]: inactive | Potency [2]: 13.3 µM (active) | Potency [3]: inactive | outcome [4]: inactive | Potency [5]: inactive | outcome [6]: inactive | Potency [7]: inactive | outcome [8]: inactive | outcome [9]: inactive | outcome [10]: inactive

O=C1c2ccccc2C(=O)c2cc(S(=O)(=O)O)ccc21
Potency [1]: inactive | Potency [2]: inactive | Potency [3]: inactive | outcome [4]: inactive | Potency [5]: inactive | outcome [6]: inactive | Potency [7]: inactive | outcome [8]: inactive | outcome [9]: inactive | outcome [10]: inactive

C=COCCOCCOCCOC=C
Potency [1]: inactive | Potency [2]: inactive | Potency [3]: inactive | outcome [4]: inactive | Potency [5]: inactive | outcome [6]: inactive | Potency [7]: inactive | outcome [8]: inactive | outcome [9]: inactive

CC(N)C(=O)OC(C)(C)Cc1ccc(Cl)cc1 (centres undefined)
Potency [1]: inactive | Potency [2]: inactive | Potency [3]: inactive | outcome [4]: inactive | Potency [5]: inactive | outcome [6]: inactive | Potency [7]: inactive | outcome [8]: inactive | outcome [9]: inactive | outcome [10]: inactive

COc1nccnc1NS(=O)(=O)c1ccc(N)cc1
Potency [1]: inactive | Potency [2]: inactive | Potency [3]: inactive | outcome [4]: inactive | Potency [5]: inactive | outcome [6]: inactive | Potency [7]: inactive | outcome [8]: inactive | outcome [9]: inactive | outcome [10]: inactive

CCCOC(OCCC)OCCC
Potency [1]: inactive | Potency [2]: inactive | Potency [3]: inactive | outcome [4]: inactive | Potency [5]: inactive | outcome [6]: inactive | Potency [7]: inactive | outcome [8]: inactive | outcome [9]: inactive | outcome [10]: inactive

CCCCCCCCCCl
Potency [1]: inactive | Potency [2]: inactive | Potency [3]: inactive | outcome [4]: inactive | Potency [5]: inactive | outcome [6]: inactive | Potency [7]: inactive | outcome [8]: inactive | outcome [9]: inactive | outcome [10]: inactive

Cc1ccc(C=O)cc1C
Potency [1]: inactive | Potency [2]: inactive | Potency [3]: inactive | outcome [4]: inactive | Potency [5]: inactive | outcome [6]: inactive | Potency [7]: inactive | outcome [8]: inactive | outcome [9]: inactive | outcome [10]: inactive
